Screening results as filed in PubChem BioAssay.
KCNH2 3.1 inh: inhibitors of human KCNH2 3.1 potassium channel isoform. activity change, % (tested at about 1.8 µM). U2OS KCNH2 3.1, thallium flux FluxOr; stronger effect = lower value. hit rate 0.95% among 340,000;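 active = maximum activity change below -70%; inconclusive = maximum activity change from -70% to -50%; inactive = maximum activity change above -50%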;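 note: thallium influx rate constant from kinetic fluorescence after stimulation buffer; % is set by controls: 0 for no effect and ±100 for the full control effect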
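U2OS cells transduced with KCNH2 3.1 mutant virus (1.77 x 10^8 /mL, 4 h), plated overnight at 37 C, loaded 45 min with FluxOr dye plus Red40 quencher. Thallium flux rate constant from kinetic reads after stimulation buffer, normalised to controls.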
MBNL1-CUG inh: MBNL1-poly(CUG) RNA binding inhibition; Potency, µM (doses to about 57.5 µM), without a hit: at the top dose activity change, negative = inhibition, actives largely listed as inhibitors; AID 2675; Q9NR56; TR-FRET MBNL1-His/biotin-(CUG)12 binding, 665/545 ratio; hit rate 0.036% among 280,000; active = well fitted inhibition curve with a large enough effect in the signal ratio, with a control signal flat, not every such curve was filed as active; inconclusive = small, poorly fitted or top-dose-only effect, or effect the other way, or a change in a side signal; inactive = no such curve, though single readings can be large or run the other way; the % refers to the signal ratio; note: potency is the fitted concentration of half-maximal effect; % is set by controls: 0 for no effect and ±100 for the full control effect
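Ratiometric TR-FRET (665 over 545 nm, excitation 340 nm) tracks disruption of MBNL1-His/biotin-(CUG)12 complex after 60 min at room temperature, with compounds at 92 nM to 58 uM final.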
VDR inhibitor: inhibitors of human vitamin D receptor; P11473; VDR-SRC2-3 peptide fluorescence polarization, 2 h; Potency, µM, without a hit: max response, negative = inhibition, usual class: inhibitors; hit rate 0.93% among 400,000; note: potency is the fitted concentration of half-maximal effect; % is set by controls: 0 for no effect and ±100 for the full control effect
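Reagent solutions, kept cold and dark, are dispensed first; compounds are then pinned in at 23 nl, plates briefly spun, and incubated 2 h at ambient temperature. Inhibition of VDR–SRC2-3 peptide binding is read by fluorescence polarization.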
KCNH2 WT inh: inhibitors of human wildtype KCNH2 potassium channel | Q12809 | U2OS, BacMam KCNH2, thallium flux FluxOr; stronger effect = lower value | activity change, % at 1.84 µM | hit rate 0.37% among 340,000;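 active = maximum activity change below -70%; inconclusive = maximum activity change between -70% and -50%; inactive = maximum activity change above -50%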; note: % is set by controls: 0 for no effect and ±100 for the full control effect
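U2OS cells transduced with wild-type KCNH2 virus are loaded with FluxOr dye for 45 min, and thallium flux is measured in kinetic reads before and after stimulation buffer. Rate constants are normalized to DMSO controls.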
CBFb RUNX1 block: inhibitors of human CBF-beta and RUNX1 interaction; AlphaScreen CBFb-His/RUNX1-biotin binding, biochemical; Q01196+Q13951; AID 1477; 230,000 tested, under 10 active; Potency, µM (highest dose often 59.8 µM), inactives show top-dose activity, negative = inhibition, most hits filed as inhibitors; note: % of control where 0% means no effect
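Inhibition was taken as any reduction in AlphaScreen signal from the CBF-beta–RUNX1 pair (His and biotin tags, 30 nM each), measured after compound (15 min) and bead (90 min) incubations at room temperature.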
PLK1 PBD inh: inhibitors of human PLK1 polo-box domain binding; P53350; Plk1 PBD binding of FITC phosphopeptide, fluorescence polarization; Potency, µM, inactives show max response, negative = inhibition, usual class: inhibitors; hit rate 2.8% among 360,000; AID 720504; note: potency is the fitted concentration of half-maximal effect; series mostly up to about 57 µM; % is set by controls: 0 for no effect and ±100 for the full control effect; nearly all actives have a fitted effect of over 65% in size
Target sequence (P53350 whole entry, looked up, the tested form may be a part): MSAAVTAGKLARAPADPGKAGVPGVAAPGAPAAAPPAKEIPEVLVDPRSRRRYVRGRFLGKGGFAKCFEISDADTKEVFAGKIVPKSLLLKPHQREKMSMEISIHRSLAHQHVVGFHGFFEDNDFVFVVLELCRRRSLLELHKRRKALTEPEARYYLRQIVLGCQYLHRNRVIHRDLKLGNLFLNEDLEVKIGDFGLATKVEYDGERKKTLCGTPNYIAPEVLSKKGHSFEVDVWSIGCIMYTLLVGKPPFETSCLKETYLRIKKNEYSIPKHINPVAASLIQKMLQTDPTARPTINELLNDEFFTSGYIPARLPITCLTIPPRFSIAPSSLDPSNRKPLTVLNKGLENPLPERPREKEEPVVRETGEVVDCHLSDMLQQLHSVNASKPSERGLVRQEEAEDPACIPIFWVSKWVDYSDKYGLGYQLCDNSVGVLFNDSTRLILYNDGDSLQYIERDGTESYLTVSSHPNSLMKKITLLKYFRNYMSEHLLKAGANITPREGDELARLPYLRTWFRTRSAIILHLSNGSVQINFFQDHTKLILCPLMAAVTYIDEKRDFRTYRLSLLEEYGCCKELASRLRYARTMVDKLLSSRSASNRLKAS
* marks the source's active call; other numbers are inactive results; i = inactive; ? = inconclusive; . = no result given. Rows were chosen to be rich in hits. Some 3.8% of all compounds tested hit in one or more screens of this group. Unless noted, calls come from the whole dose curve; as a rule, active = well fitted curve in the direction sought with a large enough effect; inconclusive = small, poorly fitted or top-dose-only effect, or another doubt; inactive = no such curve, though single readings can be large; an effect the other way counts as inactive or inconclusive.

SMILES	KCNH2 3.1 inh	MBNL1-CUG inh	VDR inhibitor	KCNH2 WT inh	CBFb RUNX1 block	PLK1 PBD inh
COc1ccccc1CNC(=O)c1cnc2sc(N3CCCCCC3)nn2c1=O	.	.	2%	.	.	.
COc1cccc(C2C(C(=O)OC(C)C)=C(C)N=c3s/c(=C\c4ccc(C(=O)O)cc4)c(=O)n32)c1 (stereo unspecified)	-8	7%	89µM*	10	.	?
COc1ccc(Cc2cnc(N)nc2N)cc1OC	.	.	-13%	.	.	.
CC(C)N(C)C1CCN(C(=O)Nc2ccc(Cl)cc2)CC1	-198*	3%	-7%	18	5%	-9%
Cc1ccc(N(Cc2cc3ccc(C)cc3[nH]c2=O)C(=O)c2ccco2)cc1	9	0%	?	2	-6%	27µM*
Cc1nc(/C(=N/O)C(N)=O)cs1	15	.	-7%	-5	3%	24µM*
Cc1cccc(/C=N/n2c(C3CCCCC3)n[nH]c2=S)c1	-18	9%	?	-2	.	27µM*
Cc1nn(CC(=O)Nc2cccc(C(F)(F)F)c2)c(=O)c2cccn12	-1	3%	-30%	-2	.	27µM*
CCCC(C)C(=O)Nc1cccc(NC(C)=O)c1 (stereo unspecified)	-92*	-5%	-1%	-21	-3%	-2%
CC(=O)Nc1ccc(NC(=O)CCc2nc3cccnc3n2Cc2cccs2)cc1	.	.	-15%	.	.	.
C=C(C)C1CC=C(C)/C(=N/NC(=O)c2ccc(NC(=O)CC)cc2)C1 (stereo unspecified)	-6	-7%	2%	-2	0%	-8%
COc1cc(OC)cc(N2C(=O)CSC23C(=O)Nc2ccccc23)c1 (stereo unspecified)	.	.	20%	.	.	.
COc1ccc2c(c1)NC(c1cccnc1)=NC(c1ccc(F)cc1)=N2	.	.	16%	.	.	.
Cc1ccc(CCNC(=O)C(C)n2nc(C)c3c(C)n(-c4ccc(C)cc4)nc3c2=O)cc1 (stereo unspecified)	.	.	8%	.	.	.
CC(=O)Oc1cccc(N2C(=O)C3C4C=CC(C4=C(C)C)C3C2=O)c1 (stereo unspecified)	-9	-7%	?	-2	4%	17µM*
Cn1nnnc1SCC1=C(C(=O)O)N2C(=O)C(NC(=O)C(OC=O)c3ccccc3)C2SC1 (stereo unspecified)	.	.	?	.	10%	.
CC(=O)Nc1ccc(S(=O)(=O)NC(CC(=O)N(C)Cc2ccccc2)C(C)C)cc1 (stereo unspecified)	0	8%	-14%	-3	6%	3.4µM*
O=C(CCS(=O)(=O)c1ccc2c(c1)NC(=O)CO2)NCCc1ccccc1	-23	-4%	?	-26	.	19µM*
O=C(/C=C/c1cccc(OCc2ccccc2)c1)c1cccnc1	16	1%	40µM*	i	-10%	-19%
c1ccc(CNc2ncncc2-c2ccc3c(c2)OCO3)cc1	.	.	28µM*	.	.	.
CCOC(=O)c1c(NC(=O)/C=C\C(=O)O)sc(C)c1-c1ccccc1	-3	6%	-26%	7	0%	21µM*
COC(=O)c1sc(=S)n(-c2cccc(Cl)c2)c1N	-3	5%	?	8	-1%	8.4µM*
CC(C)c1nc2ccc(C(=O)NCCCN3CCN(c4ccccc4F)CC3)cc2o1	.	.	13%	.	.	.
COC(=O)CCC(=O)Nc1sc(C)c(C)c1C(N)=O	-5	5%	50µM*	-8	-3%	4.7µM*
O=C(N/N=C/c1cc([N+](=O)[O-])ccc1O)C(O)(c1ccccc1)c1ccccc1	5	?	-7%	17	.	-18%
CC1CCc2c(sc(NC(=O)CCCn3cnc([N+](=O)[O-])n3)c2C(N)=O)C1 (stereo unspecified)	3	?	-14%	-3	-11%	-4%
O=C(Nc1ccccc1C(=O)O)c1cccc(NC(=O)c2ccccc2Br)c1	12	-10%	8%	0	.	-16%
CCC1(C)Cc2c(sc(NC(=S)NC(=O)c3ccccc3)c2C#N)CO1 (stereo unspecified)	-6	-3%	-16%	-1	2%	13µM*
Cc1ccc(CSC2=Nc3ccccc3C3=NC(CC(=O)NC4CCCCC4)C(=O)N23)cc1 (stereo unspecified)	.	.	14%	.	.	.
